From the OligoGym collection come the findings set out here.
Also: reference of the scale not given here.

One test addresses SSR4. As to the kind of experiment: pooled miR-30 sensor sort-seq; sequence = guide strand. The note with it: shRNA.
As for TCGAGTGACAGGGAATTGTTTT, the sensor-assay potency score (higher = more potent) was -0.927. For TCGTCGAAGAATCTAACCTCAT, the sensor-assay potency score (higher = more potent) is -1.5. On the same count and under the same terms, as for AATCTAACCTCATAGGTGCCTG, the figure is -0.709; as for TGACTGTAAACAGAGGCGGGAT, -0.672. As to TAGTAGGAAGGGGTGATCTGGG, the sensor-assay potency score (higher = more potent) is -0.671.

As for TCTCAGTGGAAATGACAGCGTC, the sensor-assay potency score (higher = more potent) was -0.63. As to TATTCCTCTGAGCCTTCCTGAG, the sensor-assay potency score (higher = more potent) is -1.63. In the case of TAACCTCATAGGTGCCTGCGTG, the sensor-assay potency score (higher = more potent) was -0.73. The same measure, in the same setting: to AAGAATCTAACCTCATAGGTGC belongs 0.237; to TAGATCACAAGGCCGATCGCCG, -0.829.

Another test has as its target SSTR1. The description is as above. The note with it: shRNA.
On to TTAGATCTTTCTCAAGTCCAAC, for which the sensor-assay potency score (higher = more potent) is -1.71.

TTTAGGATGTAGATGTTGGTGG: the sensor-assay potency score (higher = more potent) was -0.196. As to TGAGTTGTTAATGAGTTCGTGA, the sensor-assay potency score (higher = more potent) is -0.0506. On the same count and under the same terms, to TAAATTTGTATCCTCTTAGAAG belongs -1.31; to TAAGGTGATCTTGCGCTCCGAG, 0.115; to TAGATGACCATAGAGTTCCCAC, -0.705.

For the sequence TAAACAAGAAAATAACTTCTTA, the sensor-assay potency score (higher = more potent) was -0.323. Turning to TTTTGAGATACACTGGAGCAGG, the sensor-assay potency score (higher = more potent) is -0.72. Still for that read-out and setting: to TATCATTTATGTATTATCCTAA belongs -0.0617; to TTGGAAGTCTTCCACACTGTAG, -0.86.

Regarding TTCAATAGTGATTTTAACCATT, the sensor-assay potency score (higher = more potent) was -0.629. For TTGGTCTTTGAAAACGCGCAGT, the sensor-assay potency score (higher = more potent) is -0.784.

The target of another test is SSU72. The description is as above. To be noted: shRNA.
Regarding TTGTACATCTGGTCATATGTGG, the sensor-assay potency score (higher = more potent) was 0.225. In turn, TTTGAAATCATAAACATTGGGC showed a sensor-assay potency score (higher = more potent) of 0.0382. Still for that read-out and setting: as for ATAAACATTGGGCTTGTCGGGA, the figure is -0.564; as for TTTCCTAAGAAGATCATTGTAC, 0.179.

For AAGAAGATCATTGTACATCTGG, the sensor-assay potency score (higher = more potent) is 0.705. Take TCGTTCTCCATGTCTTCCGTGT: the sensor-assay potency score (higher = more potent) was -0.416.

The sequence AACTTTGTAATCAATATCCTGC displayed a sensor-assay potency score (higher = more potent) of 0.0512. In the case of TTCTGGAATCTTTCTGGCCGGG, the sensor-assay potency score (higher = more potent) is -0.713. Same read-out and setting: as for TCATACACTCTCTCTTCGCAAG, the figure is -1.24; as for TAGAGTTCTTTGTCTTTCCTAA, -0.0441; as for ATGAACAACAGGAAGCTCCAGA, -0.247. On the same count and under the same terms, as for TAAACATTGGGCTTGTCGGGAG, the figure is -0.587.

The target in the next test is SSX3. The test is described as above. The note with it: shRNA.
For TAACAGAATGACACACTTCAAG, the sensor-assay potency score (higher = more potent) is -1.11.

As for TTGTATCTTCTCTGGTATTTGA, the sensor-assay potency score (higher = more potent) was -1.1. Regarding TTCTCCGAGACTTTCATCTTTT, the sensor-assay potency score (higher = more potent) is -0.696. TATTACGCATGAAAGATGGGAG displayed a sensor-assay potency score (higher = more potent) of 0.05. In the case of TTTTGTATCTTCTCTGGTATTT, the sensor-assay potency score (higher = more potent) is -0.981.

As for TATCATGTTAATCTTCTCAGAG, the sensor-assay potency score (higher = more potent) was -0.0343.
